Results filed as inconclusive are left out. Calls come from the whole dose curve; as a rule, active = well fitted curve in either direction with a large enough effect (not every such curve was filed as active); inconclusive = small, poorly fitted or top-dose-only effect, or another doubt; inactive = flat fitted curve, though single readings scatter.
Assay: AP1 Signaling Pathway (AID 357);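 note: ME-180 reporter cells stimulated with EGF at its EC50 level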
Conditions: ME-180 (cervical carcinoma) AP-1-bla reporter, EGF-induced, beta-lactamase ratio, 5 h; at 17.2 µM (top of the series) unless noted
Source text: NCGC Assay Overview: Activator protein-1 (AP-1), a transcription factor, plays an important role in tumor genesis by regulating genes involved in cell proliferation, differentiation, apoptosis, and angiogenesis. AP-1 activity is induced by a complex network of signaling pathways that involves extracellular signals, such as growth factors. The AP-1 protein complex formed from c-Fos and c-Jun binding to the AP-1 response element results in transcriptional activation of genes containing such elements within their promoter. Low molecular weight molecules have been discovered and developed to modulate various components of these signaling pathways, for example, MAP kinase inhibitors. However, many points of pathway modulation remain untested due to the lack of chemical probes making this signaling locus of general interest. Using a beta-lactamase reporter-gene under control of the AP-1 response element, a cell-based assay [CellSensor(TM) AP-1-bla ME-180 developed by Invitrogen Corp.] was used to measure EGF-induced signaling. Library compounds were measured for their ability to modulate positively or negatively the action of EC50 EGF on reporter gene activity. Compounds were screened in a titration series in 1536-well format. Positive and negative modulators were identified based on the AC50 values derived from the screening data.
NCGC Assay Protocol Summary: 2500 cells/5uL in Opti-MEM medium containing 0.5% dialyzed FBS, 0.1 mM NEAA, 1 mM sodium pyruvate and 10 mM HEPES was dispensed into 1536-well plates and cells were cultured at 37 degrees Celsius overnight. […] After centrifugation at 1000 rpm for 2 seconds the plates were incubated at 37 degrees Celsius for 5 hours. 1 uL of CCF4-dye mixture was added to each well. After incubated at room temperature for 2.5 hours the plates were measured on an EnVision plate reader at Excitation 405nm, Emission1=460nm and Emission 2=530nm. The %Activity was determined from the ratio of 460nm/530nm.
% is set by controls: 0 for no effect and ±100 for the full control effect.

Activity change, negative = inhibition, inactive:
CSc1nc(C)cc(OCCNS(=O)(=O)c2cc(C)ccc2C)n1 -11.3%
Cc1ccc(S(=O)(=O)NCC(=O)OCN2C(=O)c3ccccc3C2=O)cc1 2.06%
CCCSc1nnc2n(C)c(=O)c3c4c(sc3n12)CCC4 -1.82%
CCn1cc(C(=O)NCCCN(C)C)c(=O)c2cc(F)c(N3CCN(C)CC3)cc21 -0.851%
CCC1=C(C(=O)OC)C(c2cc(OC)ccc2OC)C(C#N)=C(N)O1 (stereo not given) -1.51%
CCOC(=O)CSc1nc(-c2ccc3c(c2)OCO3)ccc1C#N 7.89%
CCc1ccccc1NC(=O)CSC1=C(C#N)C(c2ccc(O)c(OC)c2)C2=C(CCCC2=O)N1 (stereo not given) -4.47%
Cc1cc(/C=N\O)c(C)n1-c1ccncc1 0.0567%
COC(=O)COc1ccc(Oc2nc(SC)nc(N(C)C)n2)nn1 4.25%
CCCC(C)n1[nH]c(=O)cc1N (stereo not given) 11.2%
CCOc1ccc(NC(=O)CSC2=C(C#N)C(c3ccc4c(c3)OCO4)CC(=O)N2)cc1 (stereo not given) -17.2%
COc1cccc(C2C(C#N)=C(N)Oc3cc(C)[nH]c(=O)c32)c1OC (stereo not given) -18.5%
Cc1noc(COc2ccccc2OCC(O)CNC(C)(C)C)n1 (stereo not given) 4.01%
O=P(O)(c1ccccc1)c1ccccc1O 6.62%
COC(=O)NC(Nc1sc2c(c1C(N)=O)CCCC2)(C(=O)OC)C(F)(F)F (stereo not given) 2.66%
N#Cc1c2c(c(-c3ccccc3)[nH]c1=O)CCCC2 5.23%
CC(=O)c1cc(CN2CCCCC2)cc(OC(C)C)c1 15.3%
COc1ccc2oc(=O)c(-c3nc(C)cs3)cc2c1 19.7%
COc1ccc2cnn(-c3ccccc3C)c(=O)c2c1OC 10.7%
C=CCOc1nc2c(c(=O)n(Cc3ccc(Cl)c(Cl)c3)c(=O)n2C)n1C -3.25%
CC1CCN(c2[nH]c(=S)c(C#N)c3c2CCCC3)CC1 10.9%
CCOP(=O)(c1ccccc1)c1nc(-c2ccc(F)cc2)oc1N1CCCCC1 (stereo not given) -11.9%
CCCCc1nc(NCCNC(=O)c2ccco2)c(C#N)c2c1CSC(C)(C)C2 -22.7%
O=C(NCc1ccccc1)/C(=N\O)c1ccccc1 -2.22%
CSc1nnc2n(C3CCCCC3)c(=O)c3c4c(sc3n12)CCCC4 19.1%
O=C1CC(NCc2ccc3c(c2)OCO3)C(=O)N1Cc1ccc2c(c1)OCO2 (stereo not given) -14.2%
CN=c1sc2ccccc2n1CC(O)COCc1ccco1 (stereo not given) -8.62%
COc1ccc(N/C(=N\c2nc(C)cc(C)n2)NC(=O)C(C)C)cc1OC -12.4%
Clc1ccc2nc(N3CCNCC3)nc(-c3ccccc3)c2c1 28.9%
CCOC(=O)c1ccc(-n2c(=O)[nH]c3ccccc3c2=O)cc1 3.86%
N/C(CCCN1CCCCC1)=N/O 14.3%
C=CCc1c(C)c(C#N)c2nc3ccccc3n2c1N1CCN(C)CC1 -17.1%
CCC1(C)Cc2c(sc(NC(=O)CCC(=O)O)c2C#N)CO1 (stereo not given) 4.06%
COCCOC(=O)c1c(C)nc(SCC(=O)Nc2ccc(C)cc2)c(C#N)c1-c1ccco1 -27.8%
Cc1cc(=O)n2[nH]c(N3C(=O)CCC3=O)nc2n1 5.03%
O=C(Nc1ccc2c(c1)OCCO2)c1ccc(Br)o1 -1.9%
CCOC(=O)CSc1nnc(C)c(=O)[nH]1 12.3%
CN(C)c1oc(-c2cccs2)nc1C#N -7.44%
COc1ccc(C(=O)c2oc3nc(C)cc(C)c3c2N)cc1 -14.2%
CCC1(C)Cc2c(sc3c2c(=O)n(C)c2nnc(SCc4ccc5c(c4)OCO5)n32)CO1 (stereo not given) 11.8%

— PubChem BioAssay (NCATS)
